According to PubChem BioAssay (Tox21):
Values without a mark were called inactive. Records with an inconclusive call do not appear. Where a call stands in place of a potency, no number is given. Calls of active or inactive are those of the source. Unless noted, calls come from the whole dose curve.

Experiments:
[1] = Nuclear factor erythroid 2-related factor 2/antioxidant responsive element (Nrf2/ARE) small molecule agonists: qHTS cell viability counter screen in human keratinocytes (AID 1919968; active = well fitted curve in the direction sought with a large enough effect in the repeat runs; an effect the other way counts as inactive or inconclusive; note: nearly all actives have a fitted effect of over 55% in size; note: potency is the fitted concentration of half-maximal effect)
How it was run: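 Cells of the KeratinoSens line were plated at 1,500 per well and left for 5 h before compound transfer from DMSO stocks. After a 23 h incubation (37 C, 5% CO2), CellTiter-Fluor was added. Signal was taken as fluorescence intensity 1 h later.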

[2] = biological target: Gonadotropin-releasing hormone receptor (Homo sapiens) (UniProt P30968); assay: Human gonadotropin-releasing hormone receptor (GnRHR) small molecule agonists, calcium flux assay in GnRHR-HEK293 cells (AID 1920063); note: nearly all actives have a fitted effect of over 35% in size
Chain of Gonadotropin-releasing hormone receptor (Homo sapiens) (P30968 whole entry, looked up): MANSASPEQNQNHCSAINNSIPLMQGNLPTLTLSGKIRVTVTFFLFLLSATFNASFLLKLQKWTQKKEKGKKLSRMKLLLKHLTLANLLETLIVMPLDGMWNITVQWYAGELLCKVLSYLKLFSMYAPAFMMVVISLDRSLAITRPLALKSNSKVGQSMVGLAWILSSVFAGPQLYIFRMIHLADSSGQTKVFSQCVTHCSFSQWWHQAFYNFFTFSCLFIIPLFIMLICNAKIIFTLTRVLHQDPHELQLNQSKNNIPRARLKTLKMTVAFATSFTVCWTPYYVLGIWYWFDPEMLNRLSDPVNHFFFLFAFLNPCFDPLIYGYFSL
How it was run: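 Compounds dissolved in DMSO are pin-transferred onto dye-loaded GnRHR-HEK293 cells, which were seeded 18 h before at 37 C/5% CO2. Calcium signal is read as fluorescence intensity at 1 s intervals for 3 min.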

[3] = biological target: KiSS-1 receptor (Homo sapiens) (UniProt Q969F8); assay: Human kisspeptin (KISS1R) small molecule agonists, calcium flux assay in KISS1R-HEK293 cells (AID 1920064; active = well fitted curve in the direction sought with a large enough effect in the repeat runs; an effect the other way counts as inactive or inconclusive)
Chain of KiSS-1 receptor (Homo sapiens) (Q969F8 whole entry, looked up): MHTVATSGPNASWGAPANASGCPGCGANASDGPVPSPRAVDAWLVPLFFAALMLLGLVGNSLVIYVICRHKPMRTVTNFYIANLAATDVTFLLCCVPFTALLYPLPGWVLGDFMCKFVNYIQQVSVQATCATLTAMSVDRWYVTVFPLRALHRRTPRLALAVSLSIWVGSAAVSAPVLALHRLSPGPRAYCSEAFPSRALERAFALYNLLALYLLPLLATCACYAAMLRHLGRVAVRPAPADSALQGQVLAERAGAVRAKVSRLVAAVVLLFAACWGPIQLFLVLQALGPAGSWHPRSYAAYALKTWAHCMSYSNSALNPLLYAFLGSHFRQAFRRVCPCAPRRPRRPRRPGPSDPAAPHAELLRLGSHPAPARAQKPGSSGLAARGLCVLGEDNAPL
How it was run: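 Cell line: HEK293, stable human KISS1R. Dye loading 1 h at 37 C after 18 h culture. Read: kinetic fluorescence, 480/540 nm, 3 min at 1 s intervals.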

[4] = G protein-coupled receptor (GPCR) small molecule agonists, calcium flux assay: HEK293 wild type cell line counter screen (AID 1920065)
How it was run: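 Tox21 10K compounds, 15 concentrations each in triplicate, pin-transferred in DMSO onto dye-loaded cells; kinetic read at 480/540 nm for 3 min, 1 s intervals.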

[5] = p53 small molecule agonists, cell-based qHTS assay with human liver microsomes (AID 1963577);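 note: p53 response element beta-lactamase reporter cells with liver microsomes plus NADPH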
How it was run: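 Steps: plate p53RE-bla cells, incubate 5 h at 37 C; add compound in DMSO; add microsomes (0.5 mg/mL final) and NADPH (0.5 mg/mL final); incubate 16 h at 37 C; add LiveBLAzer, 2 h RT; read fluorescence.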

[6] = p53 small molecule agonists, cell-based qHTS assay with rat liver microsomes (AID 1963578)
How it was run: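 Metabolic activation is supplied by rat liver microsomes with NADPH (each 0.5 mg/mL final). p53RE-bla cells incubate with compound 16 h at 37 C; reporter activity is measured by LiveBLAzer fluorescence.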

[7] = p53 small molecule agonists, cell-based qHTS assay with human liver microsomes: qHTS cell viability counter screen (AID 1963579); note: nearly all actives have a fitted effect of over 45% in size
How it was run: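 After the 460/530 nm beta-lactamase read, CellTiter-Glo was added to the same wells and luminescence measured after 30 min at room temperature, giving viability of p53RE-bla cells treated 16 h with compounds plus microsomes and NADPH.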

[8] = p53 small molecule agonists, cell-based qHTS assay with rat liver microsomes: qHTS cell viability counter screen (AID 1963580); note: nearly all actives have a fitted effect of over 45% in size
How it was run: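 After the beta-lactamase ratio was read, CellTiter-Glo was added to the same wells and luminescence measured at 30 min; cells had been treated 16 h at 37 C with compounds, rat liver microsomes and NADPH (0.5 mg/mL final each).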

[9] = p53 small molecule agonists, cell-based qHTS assay: qHTS cell viability counter screen (AID 1963581); note: nearly all actives have a fitted effect of over 45% in size
How it was run: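 ATP content measured by luminescence in HCT-116 p53RE-bla cells treated 16 h at 37 C, same wells as the reporter screen.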

[10] = p53 small molecule agonists, cell-based qHTS assay (AID 1963582; active = well fitted activation curve with a large enough effect in the signal ratio in the repeat runs, not every such curve was filed as active; the % refers to the signal ratio)
How it was run: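 16 h compound exposure (37 C) of p53 response element–bla cells, preceded by 5 h recovery at 37 C/5% CO2; read-out via LiveBLAzer B/G FRET substrate, 2 h RT, fluorescence intensity.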

[11] = biological target: 5-hydroxytryptamine receptor 2A (Homo sapiens) (UniProt P28223); assay: 5-hydroxytryptamine receptor 2A (HTR2A) small molecule antagonists, cell-based qHTS assay (AID 1963586); note: nearly all actives have a fitted effect of over 45% in size
Chain of 5-hydroxytryptamine receptor 2A (Homo sapiens) (P28223 whole entry, looked up): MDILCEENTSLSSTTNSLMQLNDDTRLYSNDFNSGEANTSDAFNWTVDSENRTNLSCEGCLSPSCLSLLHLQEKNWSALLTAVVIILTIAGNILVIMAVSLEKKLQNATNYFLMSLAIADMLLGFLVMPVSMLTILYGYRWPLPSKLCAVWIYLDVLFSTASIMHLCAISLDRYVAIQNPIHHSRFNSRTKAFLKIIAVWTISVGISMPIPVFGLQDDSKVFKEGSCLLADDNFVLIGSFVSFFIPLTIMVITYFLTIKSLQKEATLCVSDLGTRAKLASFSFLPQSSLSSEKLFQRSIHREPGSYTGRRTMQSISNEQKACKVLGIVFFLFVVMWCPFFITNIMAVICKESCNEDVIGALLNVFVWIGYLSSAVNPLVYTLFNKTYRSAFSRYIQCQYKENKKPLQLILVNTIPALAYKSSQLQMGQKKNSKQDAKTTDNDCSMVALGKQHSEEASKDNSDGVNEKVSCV
How it was run: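 CHO cells stably expressing human HTR2A were plated for 18 h at 37 C, then loaded with calcium dye for 1 h. Compounds were preincubated 5 min at room temperature before DOI (4 nM solution) was added. Kinetic fluorescence was read for 3 min.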

[12] = biological target: 5-hydroxytryptamine receptor 2A (Homo sapiens) (UniProt P28223); assay: 5-hydroxytryptamine receptor 2A (HTR2A) small molecule agonists, cell-based qHTS assay (AID 1963587); note: nearly all actives have a fitted effect of over 30% in size; note: potency is the fitted concentration of half-maximal effect
How it was run: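 CHO cells stably expressing human HTR2A, plated 18 h, loaded with calcium dye 1 h at 37 C. Agonist mode: compounds added and intracellular calcium fluorescence recorded kinetically for 2 min at 1 sec intervals.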

[13] = biological target: Muscarinic acetylcholine receptor M1 (Homo sapiens) (UniProt P11229); assay: Cholinergic receptor muscarinic 1 (CHRM1) small molecule antagonists, cell-based qHTS assay (AID 1963588); note: nearly all actives have a fitted effect of over 40% in size; note: potency is the fitted concentration of half-maximal effect
Chain of Muscarinic acetylcholine receptor M1 (Homo sapiens) (P11229 whole entry, looked up): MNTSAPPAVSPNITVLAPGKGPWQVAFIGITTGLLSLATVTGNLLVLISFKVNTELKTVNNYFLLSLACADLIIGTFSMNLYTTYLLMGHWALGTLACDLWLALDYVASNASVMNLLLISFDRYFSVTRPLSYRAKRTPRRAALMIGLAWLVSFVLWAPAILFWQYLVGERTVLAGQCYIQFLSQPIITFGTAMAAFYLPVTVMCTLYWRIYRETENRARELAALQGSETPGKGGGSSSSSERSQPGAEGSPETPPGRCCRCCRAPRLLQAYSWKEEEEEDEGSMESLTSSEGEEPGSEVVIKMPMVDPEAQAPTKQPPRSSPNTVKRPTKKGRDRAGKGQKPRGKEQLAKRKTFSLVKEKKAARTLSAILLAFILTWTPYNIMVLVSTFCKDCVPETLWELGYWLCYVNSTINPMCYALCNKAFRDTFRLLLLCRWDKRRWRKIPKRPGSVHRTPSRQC
How it was run: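 Compounds were tested at 15 concentrations in three independent runs. Dye-loaded CHRM1-CHO cells were exposed 5 min at room temperature before stimulation by acetylcholine added at 50nM. Intracellular calcium was read kinetically on FDSS for 3 min.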

[14] = biological target: Muscarinic acetylcholine receptor M1 (Homo sapiens) (UniProt P11229); assay: Cholinergic receptor muscarinic 1 (CHRM1) small molecule agonists, cell-based qHTS assay (AID 1963589); note: nearly all actives have a fitted effect of over 35% in size
How it was run: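 Homogeneous fluorescence calcium flux, agonist mode. Human M1-expressing CHO cells; compound dosed at 15 concentrations, three independent runs; signal sampled every 1 sec.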

[15] = biological target: Beta-2 adrenergic receptor (Homo sapiens) (UniProt P07550); assay: Adrenergic beta2 receptor (ADRB2) small molecule antagonists, cell-based qHTS assay (AID 1963592); note: series mostly up to about 92 µM; nearly all actives have a fitted effect of over 50% in size
Chain of Beta-2 adrenergic receptor (Homo sapiens) (P07550 whole entry, looked up): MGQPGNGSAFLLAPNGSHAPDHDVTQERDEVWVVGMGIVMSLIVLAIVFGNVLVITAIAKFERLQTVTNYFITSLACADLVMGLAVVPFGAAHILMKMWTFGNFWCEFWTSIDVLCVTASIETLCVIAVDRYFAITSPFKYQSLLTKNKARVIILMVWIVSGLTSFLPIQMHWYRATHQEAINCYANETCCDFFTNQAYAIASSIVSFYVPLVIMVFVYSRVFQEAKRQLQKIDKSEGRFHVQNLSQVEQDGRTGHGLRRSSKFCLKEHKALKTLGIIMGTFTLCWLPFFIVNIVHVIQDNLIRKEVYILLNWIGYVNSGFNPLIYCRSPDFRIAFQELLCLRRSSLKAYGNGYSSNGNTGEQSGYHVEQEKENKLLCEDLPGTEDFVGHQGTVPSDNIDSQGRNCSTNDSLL
How it was run: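 Assay format: CHO-ADRB2 cells, 18-20hr seeding at 37C/5% CO2, then compound plus 1nM isoproterenol agonist mix for 0.5hr RT. Homogeneous time-resolved fluorescence cAMP detection after 1hr, expressed as 665/615 nm ratio.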

[16] = biological target: D(2) dopamine receptor (Homo sapiens) (UniProt P14416); assay: Dopamine D2 receptor (DRD2) small molecule agonists, cell-based qHTS assay (AID 1963594); note: nearly all actives have a fitted effect of over 35% in size
Chain of D(2) dopamine receptor (Homo sapiens) (P14416 whole entry, looked up): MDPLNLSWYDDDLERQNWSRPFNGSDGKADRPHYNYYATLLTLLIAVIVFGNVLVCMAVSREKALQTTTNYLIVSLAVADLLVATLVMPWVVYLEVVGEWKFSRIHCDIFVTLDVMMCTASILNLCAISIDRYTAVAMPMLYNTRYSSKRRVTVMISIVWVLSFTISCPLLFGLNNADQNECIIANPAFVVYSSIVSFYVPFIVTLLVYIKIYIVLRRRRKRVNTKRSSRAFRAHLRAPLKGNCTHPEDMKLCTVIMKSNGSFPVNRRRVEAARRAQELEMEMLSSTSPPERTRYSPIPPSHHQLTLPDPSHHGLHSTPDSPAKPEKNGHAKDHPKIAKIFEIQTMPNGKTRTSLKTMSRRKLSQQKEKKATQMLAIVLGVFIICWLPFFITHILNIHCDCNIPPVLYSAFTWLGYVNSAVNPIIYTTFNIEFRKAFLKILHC
How it was run: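 HEK293 cells stably expressing human DRD2, pre-treated with PDE inhibitor Ro20-1724 (0.1 mM final) and compound 10 min at room temperature, then stimulated with NKH477 (200nM […]) for 30 min. cAMP read by HTRF (665/620 nm).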

[17] = biological target: D(2) dopamine receptor (Homo sapiens) (UniProt P14416); assay: Dopamine D2 receptor (DRD2) small molecule antagonists, cell-based qHTS assay (AID 1963595; active = well fitted inhibition curve with a large enough effect in the signal ratio in the repeat runs, with a control signal flat; the % refers to the signal ratio)
How it was run: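 DRD2-HEK293; 0.1 mM Ro20-1724; cpd 10 min RT; NKH477 200 nM + quinpirole 12 nM, 30 min RT; HTRF cAMP (cAMP-d2/anti-cAMP cryptate), 665/620 nm ratio after 1 h.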

[18] = biological target: Beta-2 adrenergic receptor (Homo sapiens) (UniProt P07550); assay: Adrenergic beta2 receptor (ADRB2) small molecule agonists, cell-based qHTS assay (AID 1963593);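 note: CHO cells stably overexpressing human ADRB2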
How it was run: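 CHO cells stably over-expressing ADRB2 were plated overnight at 37C, then dosed with compounds plus a stimulation mix containing 100uM IBMX and 25uM Ro-20-1724 for 0.5hr at room temperature. cAMP was measured by HTRF competition, 1hr.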

[19] = cAMP Responsive Elements (CRE) small molecule agonists, cell-based qHTS assay (AID 1963590)
How it was run: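 HEK 293T cells stably bearing CRE-bla were plated at 2,000 cells per well and rested 18 h. Compounds, positive controls or DMSO were added for 3 h at 37 C. LiveBLAzer B/G substrate was then loaded for 2 h at room temperature.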

[20] = cAMP Responsive Elements (CRE) small molecule antagonists, cell-based qHTS assay (AID 1963591; active = well fitted inhibition curve with a large enough effect in the signal ratio in the repeat runs, not every such curve was filed as active; the % refers to the signal ratio)
How it was run: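 First, CRE-bla HEK293T cells settled 18 h at 37 C. Next, compound and 0.25 uM final NKH477 were applied for 3 h. Last, LiveBLAzer B/G substrate was loaded for 2 h at room temperature.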

Row | SMILES | Potency [1] | Potency [2] | Potency [3] | Potency [4] | Potency [5] | Potency [6] | Potency [7] | Potency [8] | Potency [9] | Potency [10] | Potency [11] | Potency [12] | Potency [13] | Potency [14] | Potency [15] | Potency [16] | Potency [17] | Potency [18] | Potency [19] | Potency [20]
1 | NC1(c2ccc(-c3nc4ccn5c(=O)[nH]nc5c4cc3-c3ccccc3)cc2)CCC1 | 29.8 µM (active) | inactive | inactive | inactive | inactive | inactive | inactive | inactive | inactive | inactive | inactive | 26.8 µM (active) | 2.9 µM (active) | inactive | inactive | inactive | inactive |  |  | 
2 | Cc1cccc(Nc2ccccc2)c1 | inactive | inactive | inactive | inactive | inactive | inactive | inactive | inactive | inactive | inactive | inactive | inactive | inactive | inactive | inactive | inactive | inactive | inactive |  | 
3 | CCCC(=O)OC(C)(C)Cc1ccccc1 | inactive | inactive | inactive | inactive | inactive | inactive | inactive | inactive | inactive | inactive | inactive | inactive | inactive | inactive | inactive | inactive | inactive | inactive | inactive | 
4 | CCCCCSCCCCC | inactive | inactive | inactive | inactive | inactive | inactive | inactive | inactive | inactive |  | inactive | inactive | inactive | inactive | inactive | inactive | inactive | inactive | inactive | inactive
5 | O=C(NCC(O)CO)c1c(I)c(C(=O)NCC(O)CO)c(I)c(N(CCO)C(=O)CO)c1I (centres undefined) | inactive | inactive | inactive | inactive | inactive | inactive | inactive | inactive | inactive | inactive | inactive |  | inactive | inactive | inactive | inactive | inactive | inactive | inactive | inactive
6 | Cc1ccc(C(C)(C)C)c(O)c1 | inactive | inactive | inactive | inactive | inactive | inactive | inactive | inactive | inactive | inactive | inactive |  |  | inactive | inactive | inactive | inactive |  |  | 
7 | CC/C=C\CCCCCO | inactive | inactive | inactive | inactive | inactive | inactive | inactive | inactive | inactive | inactive | inactive |  | inactive | inactive | inactive |  |  | inactive | inactive | inactive
8 | CS(C)=O | inactive | inactive | inactive | inactive | inactive | inactive | inactive | inactive | inactive | inactive |  |  |  |  | inactive | inactive | inactive | inactive | inactive | 
